This is part of a sample that, as a whole, favours compounds with a hit. Of some 83,000 tested, about 20% had one in any assay.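 Growth was measured after 48 h exposure to one concentration of compound in 96-well plates. Values under 10 count as active.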 A number with no mark means an inactive call. Activity calls are given as the source filed them.

The subject of this assay is HOP-92 NSCLC. Description: NCI-60 one-dose screen, 48 h (100 = growth as untreated, 0 = no growth, -100 = all killed). Conditions: 10 µM.
Regarding `O=C1Cc2cc(CCN3CCN(c4nsc5ccccc45)CC3)c(Cl)cc2N1`, the growth is 64.9%.

As for `CC(C)Cc1ccc([C@H](C)C(=O)O)cc1`, the growth was 79%.

As to `CN(C)c1nc(N)c2nccnc2n1`, the growth is 101%.

For `COc1ccc(CCN2CCC(Nc3nc4ccccc4n3Cc3ccc(F)cc3)CC2)cc1`, the growth is -20.1% (active).

On to `CNC(=O)c1c(I)c(NC(C)=O)c(I)c(C(=O)O)c1I`, for which the growth is 92.7%.

Consider `C[C@H]1[C@H](OC(=O)CCC(=O)O)O[C@@H]2O[C@]3(C)CC[C@H]4[C@H](C)CC[C@@H]1[C@@]24OO3`, for which the growth was 41.6%.

With `Nc1cc(-c2ccncc2)c[nH]c1=O`, the growth was 90.9%.

Turning to `COc1ccc2c(c1)C(CC(=O)NN)CCC2` (stereo not given), the growth is 93.7%.

On to `CCCCc1oc2ccccc2c1C(=O)c1cc(I)c(OCCN(CC)CC)c(I)c1`, for which the growth was -68.7% (active).

For the compound `Clc1ccc2c(c1)C(N1CCNCC1)=Nc1ccccc1O2`, the growth was 7.39% (active).

In the case of `COc1ccc(Cc2cnc(N)nc2N)cc1OC`, the growth is 90.1%.

Take `CCCCCOC(=O)Nc1nc(=O)n(C2O[C@H](C)[C@@H](O)[C@H]2O)cc1F` (stereo not given in full): the growth was 92.4%.

Take `C[C@@H](O)[C@H]1C(=O)N2C(C(=O)O)=C(SCCN=CN)C[C@H]12`: the growth is -8.43% (active).

Turning to `CCCCC(CC)CN=C(N)NC(N)=NCCCCCCN=C(N)NC(N)=NCC(CC)CCCC` (stereo not given), the growth was -53.9% (active).

With `CO[C@H]1CC(O[C@@H]2/C(C)=C/C[C@@H]3C[C@@H](C[C@]4(C=C[C@H](C)[C@@H](C5CCCCC5)O4)O3)OC(=O)[C@@H]3C=C(C)[C@@H](O)[C@H]4OC/C(=C\C=C\[C@@H]2C)[C@]43O)O[C@@H](C)C1O[C@H]1C[C@H](OC)[C@@H](O)[C@H](C)O1` (stereo not given in full), the growth was -82.9% (active).

The record behind these values is PubChem BioAssay (NCI).
